The campaign covered roughly 360,000 compounds. About 3,600 (1%) were called active. Only a selection was taken, and actives are over-represented in it overall. Unmarked numbers belong to inactive results.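 The calls were made as follows: active = compounds whose plate-normalised and pattern-corrected inhibition of the luciferase reporter signal at the single screening dose is 50% or more; inactive = the rest.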

This test is described as follows: inhibitors of TROY-driven NF-kB signaling, primary screen, Q293 LMP1-TROYcd cells, NF-kB luciferase, uHTS (AID 1347056). To be noted: Q293 LMP1-TROYcd NF-kB luciferase reporter, 4 h; at 10 µM; hits give high values.
As for `CCCCCCCCCCCCn1ccc(=N)cc1`, the inhibition is 64% (active).

In the case of `CCOC(=O)C(O)(c1ccc(N)c(OC)c1)C(F)(F)F` (stereo not given), the inhibition was 7.19%.

For `COc1cccc(-c2nc3ccc(N4CCN(C)CC4)cc3[nH]2)c1`, the inhibition was 79.8% (active).

For `CCC(C)(O)C(=O)OC1C(=O)OC2CC3C(C)=CC(=O)C(O)C3(C)C3C4(O)OCC23C1C(C)C4O` (stereo not given), the inhibition was 83.5% (active).

On to `CCN1c2nc3c(C)cccn3c(=O)c2CC2(C(=O)N(C)C(=O)N(C)C2=O)C1C` (stereo not given), for which the inhibition was -6.84%.

As to `CC(=O)OC1C2(CC3N4C(=O)C5(CO)SSC4(CC31O)C(=O)N5C)OC(C)C(C)(C)C2=O` (stereo not given), the inhibition was 64.8% (active).

With `Cc1ccc(C2CN(C)CC2C(=O)c2ccc(F)cc2)cc1` (stereo not given), the inhibition was 57.6% (active).

In the case of `CN1CCC(OC(=O)c2cccc(F)c2)CC1`, the inhibition was -37.5%.

`COc1ccc(-c2nn(CCC#N)cc2C(=O)O)cc1`: the inhibition is -1.21%.

In the case of `CNC(=O)Nc1ccc(C(O)(C(=O)OC)C(F)(F)F)cc1` (stereo not given), the inhibition was -7.62%.

Consider `COc1ccc(-n2nnnc2C(c2cccc3ccccc23)N2CCC(n3c(=O)[nH]c4ccccc43)CC2)cc1` (stereo not given), for which the inhibition is 27.6%.

As for `CNCC(O)c1cc(F)c(OCc2ccccc2)c(OCc2ccccc2)c1F` (stereo not given), the inhibition is 8.14%.

For the compound `COc1cc(Cn2c(N)c(C(=O)NCc3ccco3)c3nc4ccccc4nc32)cc(OC)c1OC`, the inhibition is 13.5%.

Consider `O=C(Nc1cccc2ccccc12)N1CCC2(CC1)OCCO2`, for which the inhibition was 38.5%.

In the case of `Cn1cc(C(=O)OCC(=O)N2CCCC2)c2ccccc21`, the inhibition is 8.39%.

As to `O=c1[nH]c2ccccc2n1C1CCN(C(c2ccnc3ccccc23)c2nnnn2Cc2ccccc2)CC1` (stereo not given), the inhibition was 73.9% (active).

With `CCn1cc(CN2CCCC(C(=O)c3cccc(C(F)(F)F)c3)C2)cn1` (stereo not given), the inhibition was 10.1%.

As to `CN(C)CC1Oc2ccccc2OC1(O)c1ccccc1` (stereo not given), the inhibition was 1.73%.

Consider `Cc1ccc(OC(=O)N(C)C[C@@H]2OCc3cnnn3CCCC(=O)N([C@H](C)CO)C[C@@H]2C)cc1`, for which the inhibition was 0.42%.

Turning to `NCCc1c[nH]c2ccc(O)cc12`, the inhibition is 13%.

For the compound `CCOC(=O)c1cccc(C2=C(CNC(=O)c3ccncc3)[C@H]3CC[C@@H](C2)N3Cc2ccccc2)c1`, the inhibition is -20.1%.

On to `Cc1ccc(C)c(NC2=NCCCS2)c1`, for which the inhibition was 1.74%.

Take `CC(C)c1ccc(OCC(=O)N2CCCN(C)CC2)cc1`: the inhibition is -4.27%.

With `O=C(CCCn1c(=O)[nH]c2cc(Cl)ccc2c1=O)N1CCC2(CC1)OCCO2`, the inhibition was 7.33%.

As to `CC1CCC(N(C)C2CCN(C)CC2)CC1` (stereo not given), the inhibition is 18.6%.

Take `COc1ccc(C(=O)C2CN(C)CC2C(=O)c2ccc(OC)cc2)cc1` (stereo not given): the inhibition is -76.8%.

On to `Cc1nc2nc(C)c(CCC(=O)N3CCC4(CC3)OCCO4)c(C)n2n1`, for which the inhibition is 3.18%.

In the case of `CC(=O)Nc1ccccc1C(=O)OCC(=O)c1cccc2ccccc12`, the inhibition is -7.86%.

`CCOC(=O)c1c(N)n(Cc2ccccc2)c2nc3ccccc3nc12`: the inhibition was 51.6% (active).

As for `O=c1[nH]c2ccccc2n1C1CCN(C(c2ccccc2)c2nnnn2Cc2ccccc2)CC1` (stereo not given), the inhibition is 18.3%.

As for `CC(=O)Nc1ccc(C(=O)C(Cc2ccccc2)N(C)C)cc1` (stereo not given), the inhibition was 0.62%.

Consider `CCOC(=O)[C@]12Cc3ccccc3[C@H]1N(C1CCCCC1)C(=O)c1cc(OC)ccc12`, for which the inhibition is 36.6%.

With `COc1cc(C(c2c(O)c3ccccc3oc2=O)c2c(C)n(C)n(-c3ccccc3)c2=O)ccc1O` (stereo not given), the inhibition was -7.22%.

Take `CCCCCCN=C(CC)c1c(O)n(CCCC)c(=O)[nH]c1=O`: the inhibition was 17.9%.

As to `CCOC(=O)C1SC2(C(F)(F)C(F)F)CC1(O)c1c(c(OC)c3occc3c1OC)O2` (stereo not given), the inhibition was -1.26%.

Values taken from PubChem BioAssay AID1347056 (Sanford-Burnham Center for Chemical Genomics, 2019).
